Source: the supplement of paper PMC7866885, “A novel bicyclic 2,4-diaminopyrimidine inhibitor of Streptococcus suis dihydrofolate reductase” (PeerJ, 2021)
± gives the standard deviation.

Assays:
Streptococcus suis HE06 = test: percent growth relative to DMSO control; higher = less growth inhibition; settings: 10 µM; incubation time 18 h
Method: (§1)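 CLSI broth microdilution: 5x10^4 CFU of Streptococcus suis (strain P1/7 or HE06) incubated with 10 µM Pathogen Box compound in cation-adjusted Mueller Hinton broth, 37 °C, 5% CO2, 18 h. Growth read as OD600 and expressed as percent of the DMSO-treated control (100%); mean ± SD of three independent experiments.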

Streptococcus suis P1/7 = test: as above; settings: 10 µM; incubation time 18 h
Method: as §1

SMILES | percent growth (Streptococcus suis HE06) [%] | percent growth (Streptococcus suis P1/7) [%]
CCOc1ccccc1C(=O)Nc1cccc(-c2nc3ncccn3c2C)c1 | 88.1 ± 24 | 71.6 ± 8.8
O=C(Nc1ccc(N2CCNCC2)cc1)c1ccn2ncc(-c3cccc(Cl)c3)c2n1 | 98.9 ± 27 | 75.2 ± 22
CNc1snc(C)c1C(=O)NCCOc1ccc(OC)cc1 | 102 ± 22 | 115 ± 71
Cc1cc(C(=O)Nc2cnn(Cc3ccc(Cl)cc3Cl)c2)no1 | 94.2 ± 5.5 | 97.5 ± 11
COC(=O)c1ccc(F)cc1NS(=O)(=O)c1cccc(-c2cnn(Cc3ccccc3)c2)c1 | 99.6 ± 8.2 | 127 ± 52
Cc1ccccc1C(=O)N1N=C(Nc2ccccc2)SC1(C)C | 104 ± 8.3 | 80.9 ± 23
COc1cc(Br)cc2cc(C(=O)Nc3cccc(C(F)(F)F)c3)c(=O)oc12 | 116 ± 26 | 115 ± 52
CNC1C(OC2C(OC3C(O)C(O)C(NC(=N)N)C(O)C3NC(=N)N)OC(C)C2(O)C=O)OC(CO)C(O)C1O (configuration not stated) | 99.9 ± 10 | 86.1 ± 18
COc1cccc(-n2nnnc2S(C)(=O)=O)c1 | 88.1 ± 9.8 | 67.1 ± 23
Cc1nnc(NC(=O)c2cn(-c3ccccc3)nc2-c2ccccc2C)o1 | 0.31 ± 0.38 | 0.18 ± 0.31
CC[C@H](CO)NCCN[C@H](CC)CO | 88.7 ± 6.4 | 77 ± 21
CC(C)(C)C1CCC(CC2=C(O)C(=O)c3ccccc3C2=O)CC1 (configuration not stated) | 17.3 ± 28 | 36.3 ± 11
CN(C)c1cc(NC(=O)Nc2ccccc2)c2ccccc2n1 | 105 ± 8.6 | 87 ± 34
c1ccc(Oc2ccc(-c3cc(C4CCOCC4)[nH]n3)cc2)cc1 | 59.7 ± 17 | 49.6 ± 19
CC(C(=O)N1CCCC1)N1CCN(S(=O)(=O)c2ccc(C(C)(C)C)cc2)CC1 (configuration not stated) | 84.8 ± 24 | 63.4 ± 27
O=C(Nc1c(O)cccc1-c1nc2c(C(=O)O)cccc2o1)c1cc(-c2ccccc2)on1 | 61.5 ± 26 | 11.1 ± 6.9
